Source: US20140271602, “NUCLEOTIDE-SPECIFIC RECOGNITION SEQUENCES FOR DESIGNER TAL EFFECTORS” (THE BROAD INSTITUTE INC., published 2014)

Molecular target: T1, TALE2-NN (CACNA1C site 2 activator) (Xanthomonas (engineered), UniProt P14727 SEQ:1-983)
T1 chain: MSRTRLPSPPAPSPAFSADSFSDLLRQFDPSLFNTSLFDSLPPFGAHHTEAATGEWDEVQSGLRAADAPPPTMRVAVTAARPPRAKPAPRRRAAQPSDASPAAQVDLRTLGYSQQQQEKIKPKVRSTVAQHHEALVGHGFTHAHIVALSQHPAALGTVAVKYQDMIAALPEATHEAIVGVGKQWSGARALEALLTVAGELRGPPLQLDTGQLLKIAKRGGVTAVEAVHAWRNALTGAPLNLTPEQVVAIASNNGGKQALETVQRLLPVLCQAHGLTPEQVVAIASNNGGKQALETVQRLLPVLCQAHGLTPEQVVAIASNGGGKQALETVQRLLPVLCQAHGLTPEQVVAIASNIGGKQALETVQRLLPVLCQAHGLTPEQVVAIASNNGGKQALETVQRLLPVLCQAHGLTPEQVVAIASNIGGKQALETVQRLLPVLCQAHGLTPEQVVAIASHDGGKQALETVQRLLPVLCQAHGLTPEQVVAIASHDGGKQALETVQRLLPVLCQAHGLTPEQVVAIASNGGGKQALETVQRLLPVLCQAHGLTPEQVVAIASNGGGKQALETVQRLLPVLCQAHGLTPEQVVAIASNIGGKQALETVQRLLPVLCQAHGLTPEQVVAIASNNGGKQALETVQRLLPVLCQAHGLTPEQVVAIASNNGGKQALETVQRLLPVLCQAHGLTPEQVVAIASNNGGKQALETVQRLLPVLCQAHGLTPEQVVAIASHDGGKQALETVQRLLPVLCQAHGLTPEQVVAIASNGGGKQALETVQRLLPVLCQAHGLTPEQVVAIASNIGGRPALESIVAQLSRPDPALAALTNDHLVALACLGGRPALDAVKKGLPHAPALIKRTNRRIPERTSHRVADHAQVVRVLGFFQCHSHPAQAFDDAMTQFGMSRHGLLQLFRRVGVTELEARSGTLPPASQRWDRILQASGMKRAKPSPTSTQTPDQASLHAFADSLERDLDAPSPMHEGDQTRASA
Assay: cell_activity; luciferase reporter
Conditions: tags: VP64, 2A-GFP; dsDNA, one strand shown
Description: TALEs using NN, NK, NH, and HN as the G-targeting RVD were synthesized to target two distinct 18 bp target sites in the human CACNA1C locus. Changes in mRNA are measured using qRT-PCR as described previously. VP64, VP64 transcription activation domain. All results are collected from three independent experiments in HEK 293FT cells. Error bars indicate s.e.m.; n=3. FIG. 19(b) discloses SEQ ID NOS 63 and 62, respectively, in order of appearance.
To determine whether NH and HN are suitable replacements for NN as the G-specific RVD, specificity and activity strength of NN, NK, NH, and HN were directly compared. Two 18 bp targets within the CACNA1C locus in the human genome were chosen and four TALEs for each target were constructed, using NN, NK, NH, or HN as the G-targeting RVD (FIG. 19a). […] For each CACNA1C target site, four luciferase reporters were constructed: wild type genomic target, and wild type target with 2, 4, or all guanines mutated into adenines (FIG. 19a, G-to-A reporters), and compared the activity of each TALE using these reporters (FIG. 19a). […] Thus, focus was placed on the RVDs NN, NK, and NH in subsequent experiments to assess their usefulness in modulating transcription at endogenous human genome targets.

Row | Sequence | binding signal
1 | TAATAGACCTTAGGGCTA | 21.8 % reduction vs wild-type site
